Compounds without any hit were thinned out: in the full panel of roughly 83,000, 20% have a hit.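 Growth was measured after 48 h exposure to one concentration of compound in 96-well plates. Values under 10 count as active.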 Values without a mark were called inactive. Calls of active or inactive are those of the source.
system: SK-MEL-5 melanoma; assay: NCI-60 one-dose screen, 48 h (100 = growth as untreated, 0 = no growth, -100 = all killed); conditions: 10 µM unless noted

| SMILES | growth |
| --- | --- |
| CCOC(=O)c1c(NC(=O)c2ccccc2)sc2c3c(ccc12)OCN(C)C3 | -40.3% (active) |
| COc1ccc(NC(=O)c2ccc(Nc3ncnc4c3cnn4-c3cccc(F)c3)cc2)cc1 | 98.4% |
| COC(=O)c1c(C)nc(C)c2c1C(=O)C=C(NCc1ccccc1)C2=O | 51.4% |
| CS(=O)(=O)Nc1cc(-c2ccc3ncnc(Nc4ccc5c(cnn5Cc5ccncc5)c4)c3c2)cnc1Cl | 52.5% |
| S=c1ccnc[nH]1 | 109% |
| Cc1ccc(S(=O)(=O)c2nc(-c3ccccc3)oc2SCC(N)=O)cc1 | 94.9% |
| CN(C)Cc1ccc(NC(=O)c2cncc(C#Cc3cnc(N)c4ncccc34)c2)cc1C(F)(F)F | 24.8% |
| COc1cc(/C=C/c2cn[nH]c2-c2ccc(C)cc2)cc(OC)c1OC | 12% |
| CCOC(=O)C(CCN(C)C)c1ccccc1 (centres undefined) | 103% |
| O=C(/C=C/c1ccccc1)N(C1CCCCC1)C1CCCCC1 | 89.9% |
| CC1(C)CC[C@]23CC[C@]4(C)[C@H](CC[C@@H]5[C@@]6(C)CCNCC(C)(C)[C@@H]6CC[C@]54C)[C@H]2[C@H]1OC3 | 96.2% |
| Cc1nc2sc(C(=O)Nc3cccc4ccccc34)c(N)c2cc1C(=O)c1ccccc1 | 25% |
| Cc1ccc(O)c(NC(=O)c2cccc(Nc3ccnc(C(F)(F)F)c3)c2)c1 | 20.7% |
| N#CSc1c[nH]c2ccc(/C=C/C(=O)/C=C(O)/C=C/c3ccc4[nH]cc(SC#N)c4c3)cc12 | 41.2% |
